The target in this assay is RUNX1 (UniProt Q01196). Briefly: TF binding intensity (PBM fluorescence), negative control probe (arbitrary fluorescence units); higher = stronger binding. As for the experimental part:
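gcPBM negative-control 36-bp genomic probes lacking TF binding sites. Each was incubated with recombinant human ETS1 or RUNX1 alone and detected by antibody fluorescence. Values are medians over replicate spots (4 spots for the ETS1-RUNX1 arrays, 3 for the ETS1-ETS1 array). The probes sit in constant array flanks that are not printed.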
Sequence of RUNX1 (Q01196 whole entry): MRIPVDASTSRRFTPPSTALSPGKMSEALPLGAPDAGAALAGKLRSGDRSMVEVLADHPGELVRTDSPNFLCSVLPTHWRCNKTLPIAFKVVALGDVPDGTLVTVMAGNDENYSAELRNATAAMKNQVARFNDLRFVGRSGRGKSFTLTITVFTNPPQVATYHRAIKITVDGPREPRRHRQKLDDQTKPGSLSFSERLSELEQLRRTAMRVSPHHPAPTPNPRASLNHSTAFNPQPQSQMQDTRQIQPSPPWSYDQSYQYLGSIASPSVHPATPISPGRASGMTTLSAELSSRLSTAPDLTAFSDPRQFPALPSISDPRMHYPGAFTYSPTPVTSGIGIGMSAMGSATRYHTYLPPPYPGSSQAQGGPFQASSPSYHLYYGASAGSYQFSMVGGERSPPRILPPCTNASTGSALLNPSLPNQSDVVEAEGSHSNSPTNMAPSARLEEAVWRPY
As for “GACGAGCCCGGTGGCAGGAAGTGACAGTGAGAAACT (protein concentration 2 nM)”, the TF binding intensity was determined as 965.
The sequence “ACAGCTGAATTCTCACTTCCTTCGTCTCTGAGCCTG (protein concentration 2 nM)” came in with a TF binding intensity of 874.
Then “GAAAAACAGACAGACAGGAAGAGAGAGAGACAGACA (protein concentration 2 nM)”, with 903; and “TCTCGCCCCTCATCCCGGAAAGGAAGACTCTGAATG (protein concentration 2 nM)”, with 891.
The result for “ACCCCATTTCAGTCATTTCCTGCTGCAACTAAGTCA (protein concentration 2 nM)” reads 1070; that for “GGGCCTGCGCGCGCACTTCCGCTCTCCCCTCCGGCT (protein concentration 2 nM)”, 759; that for “GGGTGCAGAAGCCAGCGGAAGCGGAGCGCTACAAGC (protein concentration 2 nM)”, 784.
In the case of “CCTTTGAAAGAAAAAAGGAAGTGTTTGGACGACAGC (protein concentration 2 nM)”, the TF binding intensity is 1150.
“GCAGTCAGCCCTTCCCTTCCTGTCCGTCAACTCCGG (protein concentration 2 nM)” gave a TF binding intensity of 875.
Then “CTGATTCACTGCCCTCTTCCGCTCTGAGGCGTCGCC (protein concentration 2 nM)”, with 1030.
Then “CCATGATGTTTGTGATTTCCGGCAGATGATGAGTAA (protein concentration 2 nM)”, with 970; and “AGGAGTTTGCTCATCCTTCCGGATCCAAAGGCTGCG (protein concentration 2 nM)”, with 712.
Then “GAAGGGGTTTCAGGACGGAAGCAAACACATATTCAA (protein concentration 2 nM)”, with 912; and “CTCACACCCAGTCCCAGGAAGCGAGCCCCACGTCGC (protein concentration 2 nM)”, with 894.
The sequence “ATTTCTGTGCAGTCACTTCCTCTTCTTAGGTCATAG (protein concentration 2 nM)” displayed a TF binding intensity of 1010.
“ATGTGTGTGTTTTTCCTTCCGGTTGCTGTGAGGTGA (protein concentration 2 nM)”: the TF binding intensity turned out to be 919.
Then “ATCAAGGCGCGGCGGCGGAAAAATGTGAAATGGCTT (protein concentration 2 nM)”, with 920; and “ACGGCAAGTAAAGTGTTTCCGGCTCAGGTGTCATGG (protein concentration 2 nM)”, with 852.
Then “GCTCCATCACCTCCTCTTCCGGTCCCTCCTCTAGGG (protein concentration 2 nM)”, with 1160; and “GCGTACACCTGCCGCCGGAAGAAGAGCGACGGTCGC (protein concentration 2 nM)”, with 909.
Then “TTGCCCGTCACTTGAGTTCCGCCTCCTCTGCTCCTC (protein concentration 2 nM)”, with 922; and “AGGAGGAGATGGGACAGGAAGGAATAGATGGGAGCA (protein concentration 2 nM)”, with 1720; and “TAACTCTTTGCTATCCTTCCGCTGAGCTTCATCTTC (protein concentration 2 nM)”, with 963.
For the sequence “CTGCTCGGCCAGGTCCGGAAAGAGAGAACGGGCTGG (protein concentration 2 nM)”, the TF binding intensity worked out at 859.
Then “AAGTAAGCCCCGCCCCGGAACGGGCAGAAGTAGAGG (protein concentration 2 nM)”, with 1060; and “GGCCAGAGGAGGGCGCGGAAGTGTTGCCTGGGTGAG (protein concentration 2 nM)”, with 917; and “TCCCTGCTGGTCCTGGTTCCGGCACACCAGGCCCTC (protein concentration 2 nM)”, with 864.
Take “GTCCCGCCTTCTCCGCTTCCGCCACCTCCTACTTAG (protein concentration 2 nM)”: the TF binding intensity is 1160.
As for “TCCAGGGCCACCCCATTTCCTGCCCTCAGCACTTCG (protein concentration 2 nM)”, the TF binding intensity was determined as 929.
The result for “GTGTTTTGCAGCGAAAGGAAATCTCGCTCTTCGGAA (protein concentration 2 nM)” reads 882.
Sequence “TCGAACAGAATGGAACGGAACGGAACGGAGCGTAAC (protein concentration 2 nM)” had a TF binding intensity of 1650.
